The term inhibition denotes the relative decrease from the control value, in per cent.

The values that follow come from PubChem BioAssay AID559 (PCMD, 2006).

Each structure is given as a SMILES string. Among all 62,000 compounds or so, about 100 (0.2%) were called active. What follows is part of a selection rich in actives, with near analogues and random picks from the rest. Unmarked numbers belong to inactive results. Rule as the data show it: active = inhibition above about 20%; inactive = the rest.

The target in this experiment is DNA-directed RNA polymerase subunit beta (Escherichia coli (strain K12)) (UniProt P0A8V2). As to the kind of experiment: bacterial RNA polymerase transcription inhibition – biochemical (AID 559).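 Also: 0% = enzyme without compound and 100% = no enzyme blank.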 The conditions noted are these: E. coli RNA polymerase, fluorescence transcription assay; active compounds read high;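 tested at 10 µM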.
DNA-directed RNA polymerase subunit beta (Escherichia coli (strain K12)), sequence (P0A8V2 whole entry, looked up): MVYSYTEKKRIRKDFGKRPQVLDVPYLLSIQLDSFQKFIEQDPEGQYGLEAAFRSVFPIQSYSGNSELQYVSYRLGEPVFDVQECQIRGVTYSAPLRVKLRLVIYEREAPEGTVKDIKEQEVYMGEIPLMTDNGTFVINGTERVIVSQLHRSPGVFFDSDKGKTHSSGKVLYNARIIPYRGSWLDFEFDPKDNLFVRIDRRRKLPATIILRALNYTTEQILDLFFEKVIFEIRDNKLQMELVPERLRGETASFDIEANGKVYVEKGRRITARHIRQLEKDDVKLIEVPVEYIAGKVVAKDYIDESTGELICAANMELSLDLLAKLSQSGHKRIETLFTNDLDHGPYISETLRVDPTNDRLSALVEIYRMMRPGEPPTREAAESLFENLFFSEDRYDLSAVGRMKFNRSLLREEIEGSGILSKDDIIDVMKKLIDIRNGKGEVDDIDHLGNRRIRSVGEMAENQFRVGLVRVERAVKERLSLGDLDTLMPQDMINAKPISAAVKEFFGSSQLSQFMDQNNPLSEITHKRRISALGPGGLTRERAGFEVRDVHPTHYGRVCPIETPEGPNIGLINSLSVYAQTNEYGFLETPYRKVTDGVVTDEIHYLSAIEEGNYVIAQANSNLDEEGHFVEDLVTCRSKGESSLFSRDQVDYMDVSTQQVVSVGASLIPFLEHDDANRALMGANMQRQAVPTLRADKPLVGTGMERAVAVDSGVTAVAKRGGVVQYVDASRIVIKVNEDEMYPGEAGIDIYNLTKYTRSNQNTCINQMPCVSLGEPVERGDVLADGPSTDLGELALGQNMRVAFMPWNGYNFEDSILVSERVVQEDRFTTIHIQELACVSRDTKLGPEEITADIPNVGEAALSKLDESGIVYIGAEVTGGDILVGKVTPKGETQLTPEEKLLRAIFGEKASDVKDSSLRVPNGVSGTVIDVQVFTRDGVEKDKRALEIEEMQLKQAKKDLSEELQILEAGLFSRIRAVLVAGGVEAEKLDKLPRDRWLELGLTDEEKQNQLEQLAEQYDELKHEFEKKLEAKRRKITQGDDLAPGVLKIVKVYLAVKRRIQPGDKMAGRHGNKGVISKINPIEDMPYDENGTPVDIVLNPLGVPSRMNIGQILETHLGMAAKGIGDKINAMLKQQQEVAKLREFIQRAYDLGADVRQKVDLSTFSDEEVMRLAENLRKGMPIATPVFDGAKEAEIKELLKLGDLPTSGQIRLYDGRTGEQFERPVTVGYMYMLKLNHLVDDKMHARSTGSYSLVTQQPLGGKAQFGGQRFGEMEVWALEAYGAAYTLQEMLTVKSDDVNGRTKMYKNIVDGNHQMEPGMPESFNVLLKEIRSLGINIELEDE
As to `CC1CC(C)CN(CC(=O)Nc2ccc(S(N)(=O)=O)cc2)C1` (stereo not drawn), the inhibition was 4.05%.

Consider `COc1ccc(CNC(=O)c2c(C)cc(=O)oc2C)cc1OC`, for which the inhibition is 8.6%.

Regarding `O=C(O)C1OC(C(=O)O)C2C1C(F)(F)C2(F)F` (stereo not drawn), the inhibition is 3.61%. Next, `COCCCNC(=O)c1ccc(CNS(=O)(=O)c2ccc(NC(C)=O)cc2)cc1`: -9.1%.

Turning to `CN(C)/C=C1/C(=O)Nc2ccccc21`, the inhibition is 12.9%. The figure for `Cc1nnc(SCC(=O)N2CCc3ccccc32)n1-c1ccccc1` is 5.59%; for `NC(=O)C1CCN(C(=O)c2ccc(C(F)(F)F)cc2)CC1` it is 2.29%.

Turning to `Cc1ccc(S(=O)(=O)N2C3C=CC(C3)C2C(=O)O)cc1` (stereo not drawn), the inhibition was 8.4%. Next, `O=C(Nc1ccccc1N1CCCCC1)c1ccc2nccnc2c1`: 5.19%; `CCCNS(=O)(=O)c1ccc2c(c1)CCCN2C(C)=O`: 5.31%.

For the compound `COCCNC(=O)CN1C(=O)CSc2ncccc21`, the inhibition is 2.28%. Turning to `CCOC(=O)NC(C(F)(F)F)(C(F)(F)F)P(=O)(c1ccccc1)c1ccccc1`, the inhibition was 12.5%. Next, `Cc1oc(-c2ccccc2F)nc1CS(=O)(=O)CC(=O)NCCCN(C)C1CCCCC1`: 4.54%; `CCNC(=O)N1CCNC(=O)C1CC(=O)Nc1ccc(C(=O)OCC)cc1` (stereo not drawn): 24.6% (active); `CC(C)(C)c1cc(CN2CCN(CCC#N)CC2)cc(C(C)(C)C)c1O`: 2.69%. The figure for `C=CCNC(=O)C1CC=CCC1C(=O)O` (stereo not drawn) is -0.09%. On to `CCOC(=O)C1C(=O)C=C(c2ccc(OC)cc2)CC1c1ccco1` (stereo not drawn), for which the inhibition was 0.68%.

Consider `O=C1CC(c2ccccc2)C(=O)N1c1cccc(O)c1` (stereo not drawn), for which the inhibition was 4.1%. Next, `CC(=O)Oc1cccc(N2C(=O)C3CC=C(Cl)CC3C2=O)c1` (stereo not drawn): 9.02%; `Cc1nc2c(-c3ccccc3)c(C)[nH]n2c(=O)c1Cl`: 0.3%. The figure for `C=C(Br)CN1CCN(CC(=C)Br)CC1` is 5.48%; for `O=C(Nc1ccon1)c1sc2ccccc2c1Cl` it is -7.58%; for `Cc1ccc(C2CC(c3cccc(Br)c3)n3nc(N)nc3N2)cc1` (stereo not drawn) it is 8.67%. For the compound `O=C(NCc1cccs1)C1CCN(S(=O)(=O)c2ccc3c(c2)OCCO3)CC1`, the inhibition was 7.85%. For `CCC1CCCCN1CCNC(=O)c1[nH]c(C)c(C(C)=O)c1C` (stereo not drawn), the inhibition was 3.39%. The figure for `COCCN(CC(=O)Nc1ccccc1C)S(=O)(=O)c1ccc(S(=O)(=O)N2CCCC2)cc1` is 4.44%; for `CCN1C(=O)/C(=C2/Sc3ccccc3N2CCCS(=O)(=O)O)SC1=S` it is 14%; for `O=C1CSC(=O)N1CCOCCN1C(=O)CSC1=O` it is 8.19%.
